Source: PubChem BioAssay (NCATS)
Records with an inconclusive call do not appear. The source made the active and inactive calls. Unless noted, calls come from the whole dose curve; as a rule, active = well fitted curve in the direction sought with a large enough effect; inconclusive = small, poorly fitted or top-dose-only effect, or another doubt; inactive = no such curve, though single readings can be large; an effect the other way counts as inactive or inconclusive.

Tests used:
[1] = biological target: Lysosomal acid glucosylceramidase (Homo sapiens) (UniProt P04062); experiment: Glucocerebrosidase-p2 (AID 348; in the data active = potency below about 10 µM; note: potency is the fitted concentration of half-maximal effect); settings: purified GBA, blue fluorogenic substrate, 40 min
Sequence of Lysosomal acid glucosylceramidase (Homo sapiens) (P04062 whole entry, looked up): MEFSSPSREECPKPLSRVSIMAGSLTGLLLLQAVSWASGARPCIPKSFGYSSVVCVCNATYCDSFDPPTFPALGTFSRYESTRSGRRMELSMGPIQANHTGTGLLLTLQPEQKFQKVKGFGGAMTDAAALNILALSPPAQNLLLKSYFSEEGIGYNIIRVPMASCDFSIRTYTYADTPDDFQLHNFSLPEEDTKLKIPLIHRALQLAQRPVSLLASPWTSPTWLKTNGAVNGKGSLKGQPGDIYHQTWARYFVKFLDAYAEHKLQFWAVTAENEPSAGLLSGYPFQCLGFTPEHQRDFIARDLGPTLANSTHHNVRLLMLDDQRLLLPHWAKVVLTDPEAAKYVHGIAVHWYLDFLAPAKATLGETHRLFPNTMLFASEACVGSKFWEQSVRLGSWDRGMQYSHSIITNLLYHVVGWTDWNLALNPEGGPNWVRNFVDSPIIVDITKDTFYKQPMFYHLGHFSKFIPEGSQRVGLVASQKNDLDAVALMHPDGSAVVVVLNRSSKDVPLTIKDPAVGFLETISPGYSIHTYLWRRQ
In short: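 Normal human glucocerebrosidase (0.2 nM) with blue fluorogenic substrate (80 uM final) in citrate/phosphate pH 5.9 with 10mM sodium taurocholate, 0.01% tween-20; 40 min RT, NaOH/glycine stop; fluorescence Ex 365/Em 440; AC50 from a titration from 0.6 nM upwards.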

[2] = AP1 Signaling Pathway (AID 357; active = well fitted curve in either direction with a large enough effect, not every such curve was filed as active;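 note: ME-180 reporter cells stimulated with EGF at its EC50 level; % is set by controls: 0 for no effect and ±100 for the full control effect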); settings: ME-180 (cervical carcinoma) AP-1-bla reporter, EGF-induced, beta-lactamase ratio, 5 h; at 7.69 µM (top of the series) unless noted
In short: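 Cells are seeded overnight, exposed to compound titrations and an EC50 level of EGF for 5 hours at 37 °C, then loaded with CCF4 dye for 2.5 hours. Beta-lactamase activity under the AP-1 element is read as a blue/green ratio.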

[3] = biological target: Cytochrome P450 1A2 (Homo sapiens) (UniProt P05177); experiment: p450-cyp1a2 (AID 410; calls by dose curve; note: potency is the fitted concentration of half-maximal effect)
Sequence of Cytochrome P450 1A2 (Homo sapiens) (P05177 whole entry, looked up): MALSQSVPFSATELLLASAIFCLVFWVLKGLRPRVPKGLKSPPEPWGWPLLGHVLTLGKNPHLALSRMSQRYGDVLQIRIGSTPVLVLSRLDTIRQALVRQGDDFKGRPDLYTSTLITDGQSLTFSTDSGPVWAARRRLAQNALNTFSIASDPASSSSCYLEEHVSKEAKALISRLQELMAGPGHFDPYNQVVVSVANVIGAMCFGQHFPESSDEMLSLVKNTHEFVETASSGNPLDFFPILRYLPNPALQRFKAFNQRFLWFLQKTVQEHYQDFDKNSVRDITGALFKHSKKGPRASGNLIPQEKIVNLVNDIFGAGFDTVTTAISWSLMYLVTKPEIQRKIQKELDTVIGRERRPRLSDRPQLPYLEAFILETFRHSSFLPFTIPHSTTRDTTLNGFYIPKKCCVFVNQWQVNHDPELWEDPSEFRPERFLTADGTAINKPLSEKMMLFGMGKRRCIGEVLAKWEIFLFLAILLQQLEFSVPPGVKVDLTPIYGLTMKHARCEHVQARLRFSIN
In short: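 Luminescent demethylation readout: Luciferin-ME (100uM, equal to Km) turned over by 20nM CYP1A2 for 60 min at room temperature after NADPH regeneration addition, following 10 min compound preincubation. Normalization used 57 uM furafylline as full inhibition.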

[4] = NFAT Signaling Pathway (AID 444; active = well fitted curve in either direction with a large enough effect, not every such curve was filed as active;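 note: carbachol stimulus at about its EC50 of 1 µM final; % is set by controls: 0 for no effect and ±100 for the full control effect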); settings: Jurkat NFAT-bla M1, carbachol, beta-lactamase ratio, 5 h; at 7.69 µM (top of the series) unless noted
In short: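 Jurkat cells carrying an NFAT-driven β-lactamase reporter and co-transfected muscarinic M1 receptor were treated with compound plus carbachol (1 uM final, an EC50 level) for 5 h at 37 °C. CCF4 loading followed for 1 h at RT; 460/530 nm ratio gave %activity.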

[5] = Stat Signaling Pathway (AID 446; active = well fitted curve in either direction with a large enough effect, not every such curve was filed as active;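 note: ME-180 cervical cancer cells given 40 pM IL-6 alongside compound; SIE-controlled beta-lactamase reporter measured as 460/530 nm FRET emission ratio; % is set by controls: 0 for no effect and ±100 for the full control effect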)
In short: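 Normalization used AC90 stimulation (300 pM IL-6) and AC90 inhibition (125 nM pan-JAK inhibitor at 40 pM IL-6). The underlying signal is SIE-driven beta-lactamase in ME-180 cells after 5 h IL-6 exposure with compound.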

[6] = biological target: Glucocorticoid receptor (Homo sapiens) (UniProt P04150); experiment: GR-GFP Redistribution (AID 450;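 active = compounds whose dose series gives a full or clear partial fitted curve of increased nuclear translocation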; note: potency is the fitted concentration of half-maximal effect); settings: U2OS GR-GFP nuclear translocation, laser cytometry, 2 h
Sequence of Glucocorticoid receptor (Homo sapiens) (P04150 whole entry, looked up, the tested form may be a part): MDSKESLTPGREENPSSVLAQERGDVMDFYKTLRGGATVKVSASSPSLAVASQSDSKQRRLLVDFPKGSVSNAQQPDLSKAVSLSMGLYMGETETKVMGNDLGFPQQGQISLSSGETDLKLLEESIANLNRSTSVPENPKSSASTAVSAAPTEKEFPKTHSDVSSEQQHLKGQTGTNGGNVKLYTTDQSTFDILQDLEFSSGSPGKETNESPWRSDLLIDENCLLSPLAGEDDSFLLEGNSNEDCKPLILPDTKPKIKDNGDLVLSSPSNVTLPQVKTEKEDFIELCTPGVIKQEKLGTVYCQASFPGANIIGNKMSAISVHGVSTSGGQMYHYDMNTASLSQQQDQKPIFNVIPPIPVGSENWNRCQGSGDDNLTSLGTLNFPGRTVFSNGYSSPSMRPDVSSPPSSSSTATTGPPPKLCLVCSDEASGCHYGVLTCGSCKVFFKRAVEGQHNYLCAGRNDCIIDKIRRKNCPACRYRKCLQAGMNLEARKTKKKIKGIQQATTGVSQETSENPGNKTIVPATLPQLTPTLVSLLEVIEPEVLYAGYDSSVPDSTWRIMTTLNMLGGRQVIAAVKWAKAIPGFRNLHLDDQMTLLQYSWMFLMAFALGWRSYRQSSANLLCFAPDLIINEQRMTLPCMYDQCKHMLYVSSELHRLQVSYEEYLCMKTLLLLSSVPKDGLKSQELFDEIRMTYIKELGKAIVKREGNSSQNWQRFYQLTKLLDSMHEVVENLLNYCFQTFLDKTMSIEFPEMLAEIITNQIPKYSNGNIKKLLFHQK

[7] = biological target: Glucocorticoid receptor (Homo sapiens) (UniProt P04150); experiment: GR-EFC Redistribution (AID 451; calls by dose curve; note: potency is the fitted concentration of half-maximal effect); settings: CHO-K1 GR-EFC translocation, beta-gal luminescence, 2 h
In short: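 CHO-K1 cells stably expressing nuclear-localized β-gal enzyme acceptor and GR fused C-terminally to the enzyme donor fragment; ligand-driven nuclear translocation restores β-gal by complementation. Compounds titrated up to 46 uM final, 2 h at 37 °C; luminescence read.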

[8] = biological target: Cytochrome P450 3A4 (Homo sapiens) (UniProt P08684); experiment: qHTS Assay for Activators of Cytochrome P450 3A4 (AID 885); note: nearly all actives have a fitted effect of over 65% in size
Sequence of Cytochrome P450 3A4 (Homo sapiens) (P08684 whole entry, looked up): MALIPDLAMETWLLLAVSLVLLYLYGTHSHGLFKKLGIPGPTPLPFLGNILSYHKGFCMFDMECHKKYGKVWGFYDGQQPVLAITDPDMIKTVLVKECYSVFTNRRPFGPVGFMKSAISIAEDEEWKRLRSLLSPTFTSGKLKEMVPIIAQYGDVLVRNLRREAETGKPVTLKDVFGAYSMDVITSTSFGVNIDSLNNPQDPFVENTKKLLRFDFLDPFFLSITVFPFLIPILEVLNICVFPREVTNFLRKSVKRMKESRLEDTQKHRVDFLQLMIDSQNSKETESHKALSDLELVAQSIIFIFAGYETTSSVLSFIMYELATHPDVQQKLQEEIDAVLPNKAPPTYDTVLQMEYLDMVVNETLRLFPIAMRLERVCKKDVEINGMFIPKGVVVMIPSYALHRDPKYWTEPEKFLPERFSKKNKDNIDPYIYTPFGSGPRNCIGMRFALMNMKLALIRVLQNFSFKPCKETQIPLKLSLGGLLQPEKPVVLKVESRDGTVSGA
In short: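 Human CYP3A4 dealkylates Luciferin-PPXE to luciferin, which luciferase detection converts to light. Substrate was at its KM (25uM), buffer 200mM KPO4, reaction 60 min at RT.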

[9] = biological target: Cytochrome P450 2D6 (Homo sapiens) (UniProt P10635); experiment: qHTS Assay for Inhibitors and Substrates of Cytochrome P450 2D6 (AID 891); note: potency is the fitted concentration of half-maximal effect; nearly all actives have a fitted effect of over 60% in size
In short: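 Luminescent read-out of luciferin formed by 5 nM human CYP2D6 demethylating 30 uM Luciferin-ME EGE (Km level) over 60 min at room temperature after NADPH regeneration addition. Data normalized to full inhibition by 1.43 uM quinidine.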

[10] = biological target: Dual specificity protein kinase CLK4 (Homo sapiens) (UniProt Q9HAZ1); experiment: qHTS Assay for Inhibitors of CDC-like Kinase 4 (Kinase-Glo Assay) (AID 1770); note: % is set by controls: 0 for no effect and ±100 for the full control effect; nearly all actives have a fitted effect of over 65% in size
Sequence of Dual specificity protein kinase CLK4 (Homo sapiens) (Q9HAZ1 whole entry, looked up): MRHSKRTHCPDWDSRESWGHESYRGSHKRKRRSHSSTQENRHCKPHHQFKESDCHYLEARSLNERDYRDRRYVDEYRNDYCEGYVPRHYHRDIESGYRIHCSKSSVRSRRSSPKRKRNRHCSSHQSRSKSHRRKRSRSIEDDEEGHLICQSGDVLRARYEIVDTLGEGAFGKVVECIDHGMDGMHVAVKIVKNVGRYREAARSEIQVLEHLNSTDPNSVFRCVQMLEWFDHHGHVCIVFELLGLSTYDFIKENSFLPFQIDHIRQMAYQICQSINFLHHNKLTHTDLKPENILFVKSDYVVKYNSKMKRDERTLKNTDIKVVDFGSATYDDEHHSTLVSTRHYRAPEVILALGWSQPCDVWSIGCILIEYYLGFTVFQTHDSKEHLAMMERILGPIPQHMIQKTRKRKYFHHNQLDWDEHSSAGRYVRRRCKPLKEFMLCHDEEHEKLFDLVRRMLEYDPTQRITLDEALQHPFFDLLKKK
In short: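 Recombinant human Clk4 (25 nM) phosphorylated RS repeat peptide (100 uM) with 1 uM ATP in Tris pH 7.5/MgCl2/EGTA/DTT/Triton buffer for 4.5 h at room temperature. Residual ATP was quantified by Kinase-Glo luciferase luminescence.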

[11] = biological target: Dual specificity protein kinase CLK4 (Homo sapiens) (UniProt Q9HAZ1); experiment: qHTS Assay for Inhibitors of CDC-like Kinase 4 (ADP-Glo Assay) (AID 1771); note: % is set by controls: 0 for no effect and ±100 for the full control effect; nearly all actives have a fitted effect of over 70% in size
In short: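 ADP production was read by ADP-Glo luminescence after residual ATP depletion, following 1 h room-temperature reaction of 25 nM Clk4, 1 uM ATP and 100 uM RS peptide with MgCl2, EGTA, DTT and Triton X-100.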

[12] = biological target: Dual specificity protein kinase CLK4 (Homo sapiens) (UniProt Q9HAZ1); experiment: qHTS Assay for Inhibitors of CDC-like Kinase 4 (ADP-FP Assay) (AID 1795); note: % is set by controls: 0 for no effect and ±100 for the full control effect; nearly all actives have a fitted effect of over 60% in size
In short: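 Recombinant human Clk4 (6.25 nM) phosphorylated RS repeat peptide (100 uM) with 1 uM ATP in Tris pH 7.5/MgCl2/EGTA/DTT/Triton buffer for one hour. ADP was quantified by Transcreener competitive fluorescence polarization against an ADP calibration curve.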

[13] = biological target: Ubiquitin carboxyl-terminal hydrolase 1 (Homo sapiens) (UniProt O94782); experiment: Inhibitors of USP1/UAF1: Pilot qHTS (AID 504865);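 note: rhodamine fluorescence freed from ubiquitin-rhodamine substrate followed over time; top concentration of the series differs between compounds; % is set by controls: 0 for no effect and ±100 for the full control effect; nearly all actives have a fitted effect of over 35% in size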
Sequence of Ubiquitin carboxyl-terminal hydrolase 1 (Homo sapiens) (O94782 whole entry, looked up): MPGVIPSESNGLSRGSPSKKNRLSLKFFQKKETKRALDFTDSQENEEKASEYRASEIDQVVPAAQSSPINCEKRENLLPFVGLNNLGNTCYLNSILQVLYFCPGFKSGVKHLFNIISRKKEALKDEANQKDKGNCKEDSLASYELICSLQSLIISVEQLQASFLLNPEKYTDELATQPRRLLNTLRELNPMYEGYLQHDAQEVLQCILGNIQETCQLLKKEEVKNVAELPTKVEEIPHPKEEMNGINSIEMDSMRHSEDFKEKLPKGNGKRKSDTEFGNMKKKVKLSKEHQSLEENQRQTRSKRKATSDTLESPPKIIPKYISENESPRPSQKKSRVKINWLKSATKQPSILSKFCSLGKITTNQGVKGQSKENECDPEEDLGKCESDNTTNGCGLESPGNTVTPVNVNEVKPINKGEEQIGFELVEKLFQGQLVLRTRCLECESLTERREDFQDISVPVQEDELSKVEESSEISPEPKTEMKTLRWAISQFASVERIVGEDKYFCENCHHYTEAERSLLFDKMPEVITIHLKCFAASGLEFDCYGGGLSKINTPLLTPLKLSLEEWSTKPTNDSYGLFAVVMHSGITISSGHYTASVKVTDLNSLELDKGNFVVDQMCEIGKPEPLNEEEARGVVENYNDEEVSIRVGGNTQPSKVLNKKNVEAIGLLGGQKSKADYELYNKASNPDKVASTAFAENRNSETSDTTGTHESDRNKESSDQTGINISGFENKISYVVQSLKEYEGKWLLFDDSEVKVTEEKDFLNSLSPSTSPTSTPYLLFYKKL
In short: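 USP1/UAF1 complex (1nM) preincubated with compound 15 min at room temperature, then Ub-Rho substrate (150nM final) added. Fluorescence read kinetically at 480/540 nm, 6 reads every 60 seconds. Buffer: 50mM HEPES pH 7.8, 0.5mM EDTA, 0.1 mg/ml BSA, 1mM TCEP, 0.01% Tween-20.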

[14] = NCATS anti-infectives library activity on the primary C. elegans qHTS viability assay (AID 1745855; calls by dose curve; note: potency is the fitted concentration of half-maximal effect)
In short: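 GFP read-out by 488 nm laser cytometry at day 0, 3 and 7, gated on object perimeter, area and peak intensity, scored viability of PE254-GFP-FLuc worms exposed to compound in S medium with bacterial capsules at 21 °C.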

[15] = biological target: Mitogen-activated protein kinase 10 (Mus musculus) (UniProt Q61831); experiment: JNK3 AlphaScreen Assay (AID 530; active = well fitted curve in either direction with a large enough effect, not every such curve was filed as active;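 note: kinase came from lysate of stimulated human HepG2 cells; signal reports phosphorylation of biotinylated GST-cJun 1-79 at Ser73 with 10 µM ATP; % is set by controls: 0 for no effect and ±100 for the full control effect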)
In short: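 Phosphorylation of biotinylated GST-cJun(1-79) at Ser73 is measured by AlphaScreen proximity luminescence. Enzyme is JNK3 in HepG2 lysates activated with interleukin-1beta and tumor necrosis factor alpha; ATP is 10 uM final.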

[16] = biological target: 3',5'-cyclic-AMP phosphodiesterase 4B (Homo sapiens) (UniProt Q07343); experiment: qHTS Assay for Inhibitors of PDE-IV (AID 607; active = well fitted activation curve with a large enough effect in the main read-out, with a control signal flat, not every such curve was filed as active; note: % of control where 0% means no effect)
Sequence of 3',5'-cyclic-AMP phosphodiesterase 4B (Homo sapiens) (Q07343 whole entry, looked up): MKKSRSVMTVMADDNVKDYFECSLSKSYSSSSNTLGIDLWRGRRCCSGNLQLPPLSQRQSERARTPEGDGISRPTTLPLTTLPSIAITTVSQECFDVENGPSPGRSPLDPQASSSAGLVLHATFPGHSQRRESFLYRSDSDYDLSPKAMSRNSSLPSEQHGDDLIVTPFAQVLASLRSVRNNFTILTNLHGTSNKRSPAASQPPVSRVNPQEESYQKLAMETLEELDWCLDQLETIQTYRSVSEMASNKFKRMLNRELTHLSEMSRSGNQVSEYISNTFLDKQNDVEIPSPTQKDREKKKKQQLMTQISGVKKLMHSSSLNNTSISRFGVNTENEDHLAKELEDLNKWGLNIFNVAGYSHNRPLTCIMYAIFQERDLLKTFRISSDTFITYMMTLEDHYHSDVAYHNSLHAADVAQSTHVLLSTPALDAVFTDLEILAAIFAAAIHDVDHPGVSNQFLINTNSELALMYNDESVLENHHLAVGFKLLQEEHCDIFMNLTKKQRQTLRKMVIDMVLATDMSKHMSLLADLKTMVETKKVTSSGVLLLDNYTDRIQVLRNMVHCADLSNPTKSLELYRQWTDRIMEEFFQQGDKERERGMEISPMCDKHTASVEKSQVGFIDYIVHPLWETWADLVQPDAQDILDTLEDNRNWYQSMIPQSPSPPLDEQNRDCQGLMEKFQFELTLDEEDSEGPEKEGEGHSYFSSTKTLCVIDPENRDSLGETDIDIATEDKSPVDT
In short: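 HEK293 ACTOne cells with CNG channel (1000/well), endogenous PDE4; membrane potential dye, compounds up to 22.9 uM final. Fluorescence Ex 535/Em 590; RO 20-1724 (100 uM final) as reference.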

[17] = NCATS anti-infectives library activity on HEK293 viability as a counter-qHTS vs the C. elegans viability qHTS (AID 1745854); note: % is set by controls: 0 for no effect and ±100 for the full control effect
In short: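 Cytotoxicity counter-screen to a worm viability qHTS: CellTiter-Glo luminescence read 10 min after reagent addition. Compounds (final up to 41.7 uM, a 1:5 dilution series) incubated 24 hr at 37C with 1,500 HEK293 cells per well; digitonin control.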

[18] = biological target: Phospholipid hydroperoxide glutathione peroxidase GPX4 (Homo sapiens) (UniProt P36969); experiment: Primary qHTS Assay for Inhibitors of Recombinant Selenoprotein Glutathione Peroxidase 4 (GPX4) (AID 1845192); note: nearly all actives have a fitted effect of over 65% in size; note: potency is the fitted concentration of half-maximal effect
Sequence of Phospholipid hydroperoxide glutathione peroxidase GPX4 (Homo sapiens) (P36969 whole entry, looked up): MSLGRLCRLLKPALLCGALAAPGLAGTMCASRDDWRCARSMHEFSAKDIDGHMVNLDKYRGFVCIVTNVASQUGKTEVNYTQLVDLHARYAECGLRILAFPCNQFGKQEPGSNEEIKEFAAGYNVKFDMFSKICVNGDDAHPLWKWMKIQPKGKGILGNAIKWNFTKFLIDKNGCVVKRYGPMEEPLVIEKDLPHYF
In short: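 qHTS, GR-coupled: GPX4 200 nM + cpd 30 min RT → GSH 1 mM, NADPH 0.5 mM, GR 100 nM → CHP 0.5 mM start; fluor 340/450 at t0 and t15 min; no-enzyme wells as control.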

[19] = biological target: Glutathione peroxidase 1 (Homo sapiens) (UniProt P07203); experiment: Primary qHTS Assay for Inhibitors of Recombinant Selenoprotein Glutathione Peroxidase 1 (GPX1) (AID 1845191); note: % is set by controls: 0 for no effect and ±100 for the full control effect; nearly all actives have a fitted effect of over 65% in size
Sequence of Glutathione peroxidase 1 (Homo sapiens) (P07203 whole entry, looked up): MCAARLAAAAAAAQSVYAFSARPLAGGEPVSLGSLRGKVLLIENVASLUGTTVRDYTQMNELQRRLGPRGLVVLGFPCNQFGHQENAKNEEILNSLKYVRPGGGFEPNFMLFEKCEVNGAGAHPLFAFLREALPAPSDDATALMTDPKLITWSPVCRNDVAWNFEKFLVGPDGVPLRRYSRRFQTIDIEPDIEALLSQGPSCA
In short: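 GPX1 10 nM, GR 100 nM, GSH 1 mM, NADPH 0.5 mM, CHP 0.5 mM (final). 30-min cpd preincubation, RT. Ex340/Em450 read t=0, t=15 min.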

CN(C)c1ncc2nc(CCc3ccccc3)c(=O)n(CCC#N)c2n1
active: Potency [3] 2 µM | Potency [9] 2.51 µM
inactive: Potency [1] > 11.4 µM | activity change, negative = inhibition [2] -11% | activity change, negative = inhibition [4] -3.25% | outcome [5] | Potency [6] > 9.22 µM | Potency [7] > 46 µM | outcome [8] | Potency [10] | Potency [11] | Potency [12] | Potency [13]

CCCC[C@H](NC(=O)[C@@H]1[C@@H]2[C@H](CN1C(=O)[C@@H](NC(=O)NC1(CS(=O)(=O)C(C)(C)C)CCCCC1)C(C)(C)C)C2(C)C)C(=O)C(=O)NC1CC1
inactive: Potency [14]

COc1ncc2nc(CCc3ccccc3)c(=O)n(-c3ccccc3)c2n1
active: Potency [3] 12.6 µM
inactive: Potency [1] > 11.4 µM | activity change, negative = inhibition [2] -22.4% | activity change, negative = inhibition [4] -14.3% | outcome [5] | Potency [6] > 9.22 µM | Potency [7] > 46 µM | Potency [15] | Potency [16] | Potency [10] | Potency [11] | Potency [12] | Potency [13]

COc1ccc2c(O[C@H]3CC4C(=O)N(C)CCCC/C=C\[C@@H]5C[C@@]5(C(=O)NS(=O)(=O)C5CC5)NC(=O)[C@@H]4C3)cc(-c3nc(C(C)C)cs3)nc2c1C (some centres undefined)
active: Potency [18] 2 µM
inactive: Potency [17]

CC(C)(C)c1cc(C(=O)/C(C#N)=N/Nc2cccc(Cl)c2)no1
active: Potency [14] 14.5 µM

O=C1O[C@H]2[C@H](OC(O)[C@@H]2O)[C@@H]1O (some centres undefined)
inactive: Potency [17] | Potency [19] | Potency [18]

CN1CCN(c2ncc3nc(-c4ccccc4)c(=O)n(Cc4cccs4)c3n2)CC1
active: Potency [3] 15.8 µM
inactive: Potency [1] > 11.4 µM | activity change, negative = inhibition [2] 7.66% | activity change, negative = inhibition [4] -9.53% | outcome [5] | Potency [6] > 9.22 µM | Potency [7] > 46 µM | Potency [16] | Potency [10] | Potency [11] | Potency [12]
